Bioassay records as filed in PubChem BioAssay.
NadD inh: NadD (S. aureus) enzyme inhibition; 0.78% of 360,000 active; inhibition, % at 20 µM; purified NadD enzyme, colorimetric absorbance read-out; in the data active means inhibition above about 26%
pCIP destab: p/CIP protein destabilization; 0.01% of 290,000 active; F442A p/CIP-EGFP cells, EGFP fluorescence, 16 h; Q05BA5; AID 1984; decrease of EGFP signal, % at 10 µM;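 active means EGFP signal decrease of at least 30% at 10 µM or well 3 SD below plate mean, unless failing retest; inactive means the rest, including hits failing retest or dose response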
PHOSPHO1 block: PHOSPHO1 (human) inhibition; inhibition, % at 13.3 µM; recombinant PHOSPHO1, absorbance phosphatase assay; 1.1% of 290,000 active; AID 1565; in the data active means inhibition above about 60%
Target sequence (Q8TCT1 whole entry, looked up): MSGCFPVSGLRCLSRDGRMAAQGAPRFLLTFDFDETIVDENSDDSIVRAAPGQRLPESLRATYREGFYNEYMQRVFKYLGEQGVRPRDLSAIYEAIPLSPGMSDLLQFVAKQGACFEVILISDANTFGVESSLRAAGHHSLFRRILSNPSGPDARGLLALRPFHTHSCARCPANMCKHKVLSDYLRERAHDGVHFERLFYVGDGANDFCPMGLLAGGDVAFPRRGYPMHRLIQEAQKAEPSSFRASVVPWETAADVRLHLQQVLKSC
UBC9 SUMO inh: blocks human SUMOylation mediated by UBC9; HTRF SUMOylation assay, SAE1/SAE2 + UBC9, in vitro; inhibition, % at 35 µM; 0.36% of 290,000 active; in the data active means inhibition above about 50%, passing the limit was not always enough
Target sequence (P63279 whole entry, looked up): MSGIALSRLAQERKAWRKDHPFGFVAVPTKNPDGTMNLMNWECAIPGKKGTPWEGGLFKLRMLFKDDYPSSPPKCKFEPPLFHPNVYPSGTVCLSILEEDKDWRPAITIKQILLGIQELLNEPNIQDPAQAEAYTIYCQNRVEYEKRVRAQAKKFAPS
NadD inh conf: confirmation of Staphylococcus aureus NadD inhibitors. 13% of 2,000 active. shares compounds with NadD inh. purified S. aureus NadD, colorimetric enzyme assay. inhibition, % at 20 µM; in the data active means inhibition mostly above about 42%, no sharp cut-off; inactive means mostly below about 42%
Large screens that a line does not name were inactive (follow-up assays come after a bar, where shown). The list is not random: actives were taken first. Their share in the collection is about 1.8%.

COc1ccc2nc(NC(=O)C3CCN(S(=O)(=O)c4cccc5nsnc45)CC3)sc2c1	NadD inh 41 | NadD inh conf inactive
COCCN(C(=O)COC(=O)C12CC3CC(CC(O)(C3)C1)C2)c1c(N)n(Cc2ccccc2)c(=O)[nH]c1=O	none (no result: pCIP destab, PHOSPHO1 block, UBC9 SUMO inh)
Cc1ccc(N=C2NC(=O)/C(=C\c3ccco3)S2)cc1	none
O=C(Nc1cccc(C(=O)O)c1)/C(=C/c1ccc([N+](=O)[O-])cc1)NC(=O)c1ccccc1	none
O=C(NCc1cccc(Cl)c1)C1Cc2c(-c3ccccc3Oc3ccccc3)ccnc2O1 (centres undefined)	none (no result: pCIP destab, PHOSPHO1 block, UBC9 SUMO inh)
Cc1cc2ccccn2c1C(=O)c1ccncc1	none
C[C@H]1CN([C@@H](C)CO)C(=O)c2cc(Br)cnc2O[C@@H]1CN(C)C(=O)c1ccncc1	none (no result: pCIP destab, PHOSPHO1 block, UBC9 SUMO inh)
COCCNc1nc2cc(-c3ccccc3OC)sc2c(=O)n1C	none (no result: pCIP destab, PHOSPHO1 block, UBC9 SUMO inh)
C[C@@H]1CN([C@@H](C)CO)C(=O)CCCn2nncc2CO[C@@H]1CN(C)C(=O)Nc1ccc(N2CCN(C)CC2)cc1	none (no result: pCIP destab, PHOSPHO1 block, UBC9 SUMO inh)
C[C@@]12C(=O)Nc3ccc(Br)cc3C(=O)N1[C@H]1c3cc(Br)ccc3OC[C@@H]1[C@@H]2c1ccccc1	none (no result: pCIP destab, PHOSPHO1 block, UBC9 SUMO inh)
Cc1cc[n+]2cc(-c3cccc([N+](=O)[O-])c3)c(-c3cccc([N+](=O)[O-])c3)cc2c1	NadD inh 32 | NadD inh conf inactive
COc1ccc(NC(=O)C2(C)Cc3c(-c4ccc(C(N)=O)cc4)ccnc3O2)cn1 (centres undefined)	none (no result: pCIP destab, PHOSPHO1 block, UBC9 SUMO inh)
CN(CCc1ccccc1)C(=O)c1ccc(NC(=O)Cc2ccc(NC(=O)C3CCCN(C(=O)C4CCCC4)C3)cc2)cc1 (centres undefined)	none (no result: pCIP destab, PHOSPHO1 block, UBC9 SUMO inh)
O=c1c2c3nc4ccccc4nc3n(Cc3ccccc3)c2ncn1Cc1ccco1	NadD inh 39 | NadD inh conf inactive
O=C(O)c1ccccc1-c1ccc(C=c2sc3nc4cc(Br)cnc4n3c2=O)o1	NadD inh 59.1 (no result: pCIP destab, PHOSPHO1 block, UBC9 SUMO inh) | NadD inh conf inactive
O=C(Nc1ccc(F)cc1)c1nc2c(nnn2Cc2cccc3ccccc23)c(=O)[nH]1	NadD inh 32.9 | NadD inh conf inactive
O=C(CCc1ccccc1)NCCc1nc2ccccc2[nH]1	none
Cc1cc(C)n(C2CC(=O)N(c3ccccc3)C2=O)n1 (centres undefined)	none
COc1cc(NC(=O)COc2ccc(Cl)cc2)ccc1-c1cc2ccccc2oc1=O	NadD inh 38 | NadD inh conf inactive
O=C(N/N=C/C=C\c1ccccc1[N+](=O)[O-])c1cc(-c2ccc3ccccc3c2)n[nH]1	NadD inh 43 | NadD inh conf 27
O=S(=O)(Nc1nccs1)c1ccc(Nc2nnc(-c3ccccc3)c3ccccc23)cc1	NadD inh 64 | NadD inh conf 62
O=[N+]([O-])c1ccc(/C=N/Nc2nc(-c3ccccc3)c3cc(Br)ccc3n2)o1	NadD inh 41 | NadD inh conf inactive
CCN1C(=O)/C(=C\c2cn(-c3ccccc3)nc2-c2cccnc2)SC1=S	none
COCCNC(=O)C1CCCN(C(=O)c2ccc(C(F)(F)F)nc2C)CC1 (centres undefined)	none (no result: pCIP destab, PHOSPHO1 block, UBC9 SUMO inh)
COc1ccc(CNC(=O)CN2C(=O)COc3ccc(S(=O)(=O)NC4CCCC4)cc32)cc1	none
COc1ccc(Nc2nnc(SC(C(=O)Nc3ccc(OC)c(Cl)c3)c3ccccc3)s2)cc1 (centres undefined)	NadD inh 32 | NadD inh conf inactive
COc1ccc(N/C(=N/c2nc(C)cc(C)n2)NC(=O)Nc2ccc(Cl)c(Cl)c2)c(OC)c1	NadD inh 33 | NadD inh conf inactive
NN=C1c2ccccc2C(=O)C1C(=O)C(c1ccccc1)c1ccccc1 (centres undefined)	NadD inh 30 (no result: pCIP destab, PHOSPHO1 block, UBC9 SUMO inh) | NadD inh conf 50
Cc1cc2nc(-c3ccco3)c(Cc3cccc(Cl)c3)n2c(C)c1Br	NadD inh 61 (no result: pCIP destab, PHOSPHO1 block, UBC9 SUMO inh) | NadD inh conf inactive
S=C(Nc1ccc(Oc2ccc(NC(=S)NC3CCCCC3)cc2)cc1)NC1CCCCC1	NadD inh 35 | NadD inh conf inactive
COc1ccc(NC(=O)c2cccc(N3C(=O)c4ccc(C(=O)Nc5ccc(OC)c(O)c5)cc4C3=O)c2)cc1O	NadD inh 44 | NadD inh conf inactive
O=C(O)c1ccc(/C=N/NC(=O)c2cc(-c3ccc4c5c(cccc35)CC4)n[nH]2)cc1	NadD inh 28 | NadD inh conf inactive
OC[C@@H]1CN(Cc2ccc(Cl)cc2)C[C@H](n2cnc3c(NC4CCC4)ncnc32)O1	none (no result: pCIP destab, PHOSPHO1 block, UBC9 SUMO inh)
CNC(=O)/C(C#N)=C/c1cn(CC(=O)NCc2ccco2)c2ccccc12	none
CCCC(=O)N1CCC1(C)C(=O)Nc1cccc(OC(C)C)c1 (centres undefined)	none (no result: pCIP destab, PHOSPHO1 block, UBC9 SUMO inh)
Cc1cnc(C=NNC(N)=S)c2cccc(N)c12	NadD inh 61 (no result: pCIP destab, PHOSPHO1 block, UBC9 SUMO inh) | NadD inh conf inactive
CCCCCCOC1(c2ccccc2)OC(=O)c2ccccc21 (centres undefined)	none
CSc1ncnc2c1ncn2CCCNCc1ccc(C)o1	none (no result: pCIP destab, PHOSPHO1 block, UBC9 SUMO inh)
